The nature of assay [1]: CCTE_Shafer_MEA_dev_per_burst_spike_percent: CCTE's Neural Network Formation Assay for Percent of Spikes in a Burst, Shafer Lab (AID 2284032).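 For AC50: fitted as a decrease in burst spike percentage below DMSO baseline.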 The method in brief:
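Value is trapezoidal AUC over recordings on days 5, 7, 9 and 12 of the well-mean fraction of spikes falling in single-electrode bursts; rat cortical cultures exposed continuously from plating, treatment renewed DIV 5 and 9, fitted downward against DMSO.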

Assay [2] in a line: CCTE_Shafer_MEA_dev_burst_rate: CCTE's Neural Network Formation Assay for Burst Rate, Shafer Lab (AID 2284042).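 For AC50: potency for loss of burst rate below DMSO control.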 An outline of the steps:
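Cells plated, treated day 0; recorded DIV 5, 7, 9, 12; fed and re-treated DIV 5, 9. Endpoint: bursts per recording time, active-electrode well mean, trapezoidal AUC, fitted in decreasing direction against DMSO baseline.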

A short description of assay [3]: CCTE_Shafer_MEA_dev_bursting_electrodes_number: CCTE's Neural Network Formation Assay for Number of Bursting Electrodes, Shafer Lab (AID 2284043; active = hit-call score of the fitted dose curve at least 0.9, where 1 is the maximum;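 for AC50: potency is for loss of bursting electrodes relative to DMSO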). The method in brief:
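Rat cortical primary neurons, 48-well MEA, 16 electrodes/well; dosing DIV 0–12, re-dosed with full media change DIV 5, 9. Recordings DIV 5/7/9/12, AxIS adaptive spike detector; bursting electrode = ≥1 burst/2 min. AUC across days; loss of signal vs DMSO.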

Assay [4] can be described thus: CCTE_Shafer_MEA_dev_per_burst_interspike_interval: CCTE's Neural Network Formation Assay for Burst Interspike Interval, Shafer Lab (AID 2284044).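 For AC50: potency for a decrease of within-burst interspike interval below DMSO level.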 The method in brief:
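Neurons from rat cortex plated onto PEI-coated MEA wells with laminin […] at 1.5 x 10^5 cells/well, then treated from day 0. Media and compound fully replaced on DIV 5 and 9. Extracellular spontaneous firing recorded four times; interspike interval per burst summarised as AUC.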

A short description of assay [5]: CCTE_Shafer_MEA_dev_burst_duration_mean: CCTE's Neural Network Formation Assay for Mean Burst Duration, Shafer Lab (AID 2284045).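 For AC50: curve fitted for loss meaning shorter burst duration than DMSO.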 An outline of the steps:
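Rat cortical cultures, 1.5 x 10^5 cells/well with laminin drop; continuous dosing days 0–12, media plus treatment refreshed DIV 5, 9. AxIS adaptive spike detection; mean single-electrode burst duration, AUC over four recordings, negative direction vs DMSO.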

Assay [6] in a line: CCTE_Shafer_MEA_dev_interburst_interval_mean: CCTE's Neural Network Formation Assay for Mean Interburst Interval, Shafer Lab (AID 2284046).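 Note: curve fitted for decrease in interburst interval relative to DMSO.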 The method in brief: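 Developing rat cortical networks on 48-well MEAs receive compound from the day of plating. Burst intervals from each active electrode are averaged per well, and AUC over the recording days is fitted in the negative direction against DMSO.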

A short description of assay [7]: CCTE_Shafer_MEA_dev_inter_network_spike_interval_mean: CCTE's Neural Network Formation Assay for Mean Inter-network Spike Interval, Shafer Lab (AID 2284047).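 For AC50: potency for a decrease in mean inter-network spike interval below DMSO.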 An outline of the steps: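 Rat cortical cultures, 1.5 x 10^5 cells/well on 48-well MEA plates; continuous exposure days 0–12, medium and compound refreshed DIV 5, 9. Mean time between consecutive network-spike peaks; AUC across DIV 5/7/9/12; DMSO baseline, negative fitting direction.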

The nature of assay [8]: CCTE_Shafer_MEA_dev_network_spike_number: CCTE's Neural Network Formation Assay for Number of Network Spikes, Shafer Lab (AID 2284048).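 For AC50: fit as a loss of signal meaning fewer network spikes than DMSO.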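 Note: synchronized bursts across electrodes counted on days 5 7 9 12 and integrated as AUC.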 An outline of the steps: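 Rat cortical primary cultures on 48-well MEA (16 electrodes/well); continuous exposure DIV 0–12, full medium and treatment exchange DIV 5, 9. Readout: network spike count, AxIS adaptive detection, recordings DIV 5/7/9/12 collapsed to AUC; loss-of-signal fit, DMSO baseline.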

Assay [9] in a line: CCTE_Shafer_MEA_dev_network_spike_peak: CCTE's Neural Network Formation Assay for Mean Number of Electrodes in Network Spike, Shafer Lab (AID 2284049).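 For AC50: fitted for loss of signal meaning fewer electrodes in network spikes than DMSO.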 An outline of the steps: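 Network-spike peak electrode count from recordings on days 5, 7, 9 and 12 was combined as trapezoidal area under the curve. Rat cortical cultures were treated continuously from plating, with compound renewed at each feed (DIV 5, 9); fits versus DMSO.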

Assay [10] can be described thus: CCTE_Shafer_MEA_dev_network_spike_duration_std: CCTE's Neural Network Formation Assay for Standard Deviation of Network Spike Duration, Shafer Lab (AID 2284052).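 Note: hits are decreases in network spike duration SD versus DMSO vehicle.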 An outline of the steps: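 Read-out is the trapezoidal area-under-the-curve across recordings made on days 5, 7, 9 and 12, fitted in the negative direction against DMSO baseline. Neurons were primary rat cortical cells treated from day 0, with treatment renewed at each feed.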

Assay [11] is described as follows: CCTE_Shafer_MEA_dev_per_network_spike_spike_number_mean: CCTE's Neural Network Formation Assay for Mean Number of Spikes in a Network Spike, Shafer Lab (AID 2284053).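 For AC50: fitted as decrease in spikes per network spike relative to DMSO.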 The method in brief:
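Continuous twelve-day exposure of developing rat cortical networks grown over 16 microelectrodes per well; spontaneous firing is captured at four time points, and the per-network-spike spike number is integrated over development by trapezoidal AUC.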

Assay [12] in a line: CCTE_Shafer_MEA_dev_per_network_spike_spike_percent: CCTE's Neural Network Formation Assay for Percent of Spikes in a Network Spike, Shafer Lab (AID 2284054). The method in brief: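 Read-out: percent of spikes falling in a 0.05 s window at network-spike peak, from spontaneous MEA recordings on days 5, 7, 9 and 12; trapezoidal AUC; loss of signal versus DMSO. Rat cortical cultures, compound present throughout.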

Assay [13] can be described thus: CCTE_Shafer_MEA_dev_mutual_information_norm: CCTE's Neural Network Formation Assay for Mutual Information Normalization, Shafer Lab (AID 2284091).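 For AC50: mutual information between electrodes summarised as area under curve across four recording days; potency is for a decrease in mutual information relative to DMSO.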 The method in brief: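 Neurons from rat cortex were seeded at 1.5 x 10^5 cells/well onto PEI-coated MEAs in a laminin drop, then exposed to compound from day 0 for twelve days. Network recordings on four days gave mutual information, summarised by AUC relative to DMSO.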

The nature of assay [14]: IUF_NPC1b_proliferation_BrdU_72hr: Leibniz Research Institute for Environmental Medicine (IUF) 72-hour Neural Progenitor Cell Bromodeoxyuridine (BrdU) Proliferation Assay (NPC1b) (AID 2284207). An outline of the steps:
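Luminescent BrdU ELISA measured DNA synthesis during the last 16 h of a 72 h exposure of primary human neural progenitor spheres grown with EGF and FGF. Signal was fitted relative to DMSO controls.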

Assay [15] in a line: IUF_NPC1a_proliferation_area_72hr: Leibniz Research Institute for Environmental Medicine (IUF) 72-hour Neural Progenitor Cell Proliferation Area Assay (NPC1a) (AID 2284208). An outline of the steps: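 Spheres of 0.3 mm are plated singly in growth-factor medium and exposed from day 0. After three days at 37C and 5% CO2, sphere area is measured by phase contrast imaging, with activity referenced to DMSO.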

The nature of assay [16]: IUF_NPC1_viability_72hr: Viability Assessment at 72 hours in the Leibniz Research Institute for Environmental Medicine (IUF) Neural Progenitor Cell Proliferation Assay (NPC1) (AID 2284209). The method in brief: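 Three-day continuous exposure of human neural progenitor spheres under EGF/FGF-driven proliferation; cell viability scored by alamar blue signal versus DMSO.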

Assay [17] can be described thus: CCTE_Mundy_HCI_Cortical_Synap_Neur_Matur_NeuriteSpotCountPerNeuriteLength: CCTE's Synaptogenesis and Neurite Maturation Assay in rat cortical cells for Neurite Spot Count per Neurite Length, Mundy Lab (AID 2284210). The method in brief:
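Read-out: synaptophysin puncta counted along MAP2-stained neurites, normalised to neurite length, by automated high-content imaging. Rat cortical cells; AraC DIV 5; chemical dosing DIV 7; termination DIV 12. DMSO baseline.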

The nature of assay [18]: CCTE_Mundy_HCI_Cortical_NOG_NeuriteLength: CCTE's Neurite Outgrowth Assay in rat cortical cells for Neurite Length, Mundy Lab (AID 2284213).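 For AC50: neurites imaged about 48 to 50 h after chemical exposure began.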 An outline of the steps: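 First, rat primary cortical cells were plated and, 2 h later, given test chemical as a 1/10 dilution. Finally, βIII-tubulin immunostaining enabled automated imaging of neurite length.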
Assay [19] can be described thus: CCTE_Mundy_HCI_Cortical_Synap_Neur_Matur_NeuriteLength: CCTE's Synaptogenesis and Neurite Maturation Assay in rat cortical cells for Neurite Length, Mundy Lab (AID 2284214). An outline of the steps: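 DMSO-normalised neurite length, from high-content imaging of anti-MAP2-stained rat cortical cells fixed at DIV 12. Glia were suppressed with AraC (DIV 5) before chemical exposure from DIV 7.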

Assay [20] in a line: CCTE_Mundy_HCI_Cortical_Synap_Neur_Matur_NeuriteSpotCountPerNeuron: CCTE's Synaptogenesis and Neurite Maturation Assay in rat cortical cells for Neurite Spot Count per Neuron Count, Mundy Lab (AID 2284215). The method in brief:
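Rat cortical primary cultures; AraC DIV 5 to arrest glia; dosing + media change DIV 7; fixed DIV 12. Anti-MAP2/anti-synaptophysin, Hoechst nuclei; HCI puncta count per neuron, positive fitting direction vs DMSO.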

Inconclusive results are not listed. Activity calls are given as the source filed them. Rule for the calls, unless noted: active = hit-call score of the fitted dose curve at least 0.9, where 1 is the maximum; inactive = score below 0.9.

Consider `Cc1c(O)cccc1C(=O)N[C@@H](CSc1ccccc1)[C@H](O)CN1C[C@H]2CCCC[C@H]2C[C@H]1C(=O)NC(C)(C)C`, for which the AC50 was 1430 nM (active) in assay [1]; 664 nM (active) in assay [2]; 819 nM (active) in [3]; 473 nM (active) in assay [4]; 311 nM (active) in assay [5]; 1510 nM (active) in assay [6]. In addition, the half-maximal activity concentration (AC50) in assay [7] was 1090 nM (active); in [8], 1560 nM (active); in assay [9], 1260 nM (active); in [10] it was 1270 nM (active); in [11] it was 1190 nM (active); in assay [12] it was 6350 nM (active). The AC50 was 772 nM (active) in assay [13]; 8000 nM (active) in assay [14]; 25000 nM (active) in [15]; 14000 nM (active) in assay [16]; 6390 nM (active) in assay [17]; 28900 nM (active) in [18]. Further, the concentration at half-maximal activity (AC50) in assay [19] was 4560 nM (active); in [20], 2490 nM (active).

Regarding `CC1(C)S[C@@H]2[C@H](NC(=O)[C@H](N)c3ccc(O)cc3)C(=O)N2[C@H]1C(=O)O`, the result in assay [1], in assay [2], in assay [3], in assay [4], in assay [5] and in assay [6] was inactive. Further, the result in assay [7], in [8], in assay [9], in assay [10], in [11] and in assay [12] was inactive. Besides, the call in assay [13], in [14], in assay [15], in assay [16], in assay [17] and in assay [18] was inactive. In addition, the outcome in assay [19] and in [20] was inactive.

As usually defined, the AC50 is the concentration at which the activity in the assay is half-maximal.

(Values after PubChem BioAssay (EPA / NIEHS).)
